In all, about 310,000 compounds went through this assay and about 17,000 (5.5%) were called active. A call without a number means that no potency is given here. Roughly 11% stayed inconclusive and do not appear here. Only a selection was taken, and actives are over-represented in it overall. Values without a mark were called inactive. Calls follow the shape of the dose curve; as a rule, active = well fitted inhibition curve with a large enough effect; inconclusive = small, poorly fitted or top-dose-only effect, or effect the other way; inactive = no such curve, though single readings can be large or run the other way.
The molecules below were run against Nuclear receptor ROR-gamma (Mus musculus) (UniProt P51450) (assay: qHTS for inhibitors of ROR gamma transcriptional activity). Details: Drosophila S2 Gal4-RORgamma UAS-luciferase reporter, 20 h; series mostly up to 53.6 µM.
Chain of Nuclear receptor ROR-gamma (Mus musculus) (P51450 whole entry, looked up, the tested form may be a part): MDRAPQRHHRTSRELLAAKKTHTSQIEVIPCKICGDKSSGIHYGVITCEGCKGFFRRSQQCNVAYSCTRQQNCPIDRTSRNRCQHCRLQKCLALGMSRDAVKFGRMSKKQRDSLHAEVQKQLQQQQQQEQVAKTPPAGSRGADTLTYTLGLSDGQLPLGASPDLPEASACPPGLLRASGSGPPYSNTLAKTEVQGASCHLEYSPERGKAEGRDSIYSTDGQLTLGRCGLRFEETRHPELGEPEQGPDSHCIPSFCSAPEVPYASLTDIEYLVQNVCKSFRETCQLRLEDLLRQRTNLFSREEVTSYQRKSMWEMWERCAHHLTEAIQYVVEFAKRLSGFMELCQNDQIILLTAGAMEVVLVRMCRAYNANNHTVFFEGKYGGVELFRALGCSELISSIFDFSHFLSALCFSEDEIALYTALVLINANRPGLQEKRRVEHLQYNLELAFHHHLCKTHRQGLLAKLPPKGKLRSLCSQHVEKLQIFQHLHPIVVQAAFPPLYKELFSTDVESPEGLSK
Method in brief: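 Schneider cells (Drosophila), stable Gal4 DBD–ROR gamma + UAS-luc; 1 hr cmpd preincubation; Cu2+ induction 700 uM final; 20 hr ambient; luminescence.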
In the case of `CCOC(=O)N1CCN(CC(=O)c2c(C)[nH]c3ccccc23)CC1`, the Potency was “inactive”. With `COCCCNC(=S)NC(=O)c1ccccc1` the Potency was 12.6 µM (active). `COc1ccccc1NC(=O)Nc1nnc(Cc2ccc(F)cc2)s1` was tested, and the Potency was “inactive”. For `CN(Cc1ccccn1)Cc1nc(-c2ccc(Cl)cc2)no1`, the Potency was “inactive”. In the case of `CN(Cc1ccccc1)S(=O)(=O)c1nnc(NC(=O)c2ccccc2F)s1`, the Potency was “inactive”. In the case of `CCc1nc2cccnc2n1-c1ccc(C(=O)O)cc1`, the Potency was “inactive”. With `C=CCn1c(COc2cccc3cccnc23)nnc1SCC(=O)OC` the Potency was “inactive”. In the case of `COc1ccc(C2=NS(=O)(=O)N(C)C(C(=O)N(C)Cc3ccccc3)=C2)cc1`, the Potency was “inactive”. With `Cc1cc(C)c2nc(NC(=O)C3CCCO3)sc2c1` (centres undefined) the Potency was “inactive”. `Cc1cc(C(F)(F)F)n2ncc(-c3ccccc3)c2n1` gave an activity change, negative = inhibition of -12.2% [at 0.365 µM]. For `COc1ccc(C(=O)NC(=S)N2CCNC(=O)C2CC(=O)OC(C)C)cc1` (centres undefined), the Potency was 4.47 µM (active). `O=C(c1cccc(F)c1)N1CCC(O)(c2cccnc2)CC1` was tested, and the Potency was “inactive”. `Cc1ccc2cc(C#N)c(NCCNC(=S)NCCCN3CCOCC3)nc2c1` was tested, and the Potency was “inactive”. `O=C(CN(C(=O)c1nsc(Cl)c1Cl)c1cccc(F)c1)NC1CCCC1` was tested, and the Potency was “inactive”. In the case of `CNC(=O)N1c2ccccc2C=Cc2ccccc21`, the Potency was “inactive”. `O=C(c1noc2c1CCCC2)N1CCc2ccccc2C1` was tested, and the Potency was “inactive”. For `COc1ccc(NC(=O)CN2C(=O)COc3ccc(S(=O)(=O)N4CCOCC4)cc32)cc1`, the Potency was “inactive”. In the case of `COc1ccc(NC(=S)NCCNC(C)=O)cc1`, the Potency was “inactive”. With `Cc1nn(C(C)C(=O)NCCC2=CCCCC2)c(=O)c2nn(-c3ccccc3)c(C)c12` (centres undefined) the Potency was “inactive”. For `CC1(C)C2CC=C(/C=N/NC(=O)c3ccc(Cl)cc3)C1C2` (centres undefined), the Potency was 12.6 µM (active). With `O=c1c2ccccc2ncn1/N=C/c1ccccc1` the Potency was 10 µM (active). With `Cn1nnnc1SCC(=O)NNC(=O)c1ccc(Br)cc1` the Potency was “inactive”. For `Cc1cccc(NC(=S)NCCN(C2CCCCC2)C2CCCC2)c1`, the Potency was 8.91 µM (active). In the case of `COC(=O)c1ccccc1NC(=O)C1CCN(C(=O)N2CCOc3ccccc32)CC1`, the Potency was “inactive”. With `COc1ccccc1S(=O)(=O)c1c(C)cc(C)[nH]c1=O` the Potency was “inactive”. With `CN(C(=O)COC(=O)CNC(=O)C12CC3CC(CC(C3)C1)C2)c1ccccc1` the Potency was “inactive”. For `Cc1nnc(SCC(=O)N/N=C/c2cn(-c3ccccc3)nc2-c2ccc(F)cc2)n1-c1ccccc1`, the Potency was “inactive”. For `CC1=CC(C)(C)N(C(=O)CSc2nccn2C)c2cc(C)ccc21`, the Potency was 11.2 µM (active). With `CC(=O)N1c2ccc(S(=O)(=O)N3CCC(C(=O)N4CCN(c5ccccc5)CC4)CC3)cc2CC1C` (centres undefined) the Potency was “inactive”. For `Cc1ccc(NC(=O)c2oc(=O)c3ccccc3c2-c2ccccc2)c(C)c1`, the Potency was “inactive”. For `C#CC(C)(C)NC(=O)c1cnc(-c2ccccc2)nc1-c1ccccc1`, the Potency was “inactive”. `Cc1ccc(OCC(=O)Nc2ccccc2C(=O)NC2CC2)cc1C` was tested, and the Potency was “inactive”. In the case of `COc1ccc(NC(=O)NCCN2CCN(c3ccc(C)cc3)CC2)c(Cl)c1`, the Potency was “inactive”. In the case of `CC1CCN(c2ccc(C(=O)Nc3nnc(C4CC4)s3)cc2[N+](=O)[O-])CC1`, the Potency was “inactive”. `O=C(N/N=C/c1c[nH]c2ccccc12)c1cc2ccccc2o1` was tested, and the Potency was “inactive”. For `COC(=O)c1ccccc1NC(=O)CSc1nc2c(c(=O)[nH]1)CCC2`, the Potency was “inactive”. For `CC(=O)COc1ccc2c(-c3ccccc3)cc(=O)oc2c1`, the Potency was “inactive”. In the case of `Cc1ccc2cc3cc(C(=O)N4CCCCCC4)oc3nc2c1`, the Potency was 10 µM (active). With `COc1ccccc1CNS(=O)(=O)c1c(C)[nH]c(C)c1C(=O)N1CCCCC1` the Potency was “inactive”. With `NC(=O)c1ccc(Nc2ccc3c(c2)CCC3)c([N+](=O)[O-])c1` the Potency was “inactive”. `Nc1nc(-c2ccccc2)cc(-c2ccccc2)n1` was tested, and the Potency was “inactive”. `C=CCc1cccc(/C=N/NC(=O)COc2ccc(-n3cnnn3)cc2)c1O` was tested, and the Potency was 8.91 µM (active). In the case of `O=C(CSc1n[nH]c(=O)n1-c1ccccc1)Nc1ccccc1C(F)(F)F`, the Potency was “inactive”. `O=C(NCCc1ccccn1)c1nc(Cn2cc([N+](=O)[O-])cn2)no1` was tested, and the Potency was “inactive”. With `CC(=O)NCC(=O)N1CCCC(C(=O)c2ccc3c4c(cccc24)CC3)C1` (centres undefined) the Potency was “inactive”. With `CCS(=O)(=O)N1Cc2ccccc2CC1C(=O)Nc1ccc(OC)cc1OC` (centres undefined) the Potency was “inactive”. For `O=C(Nc1cccnc1)c1cc(Cl)ccc1Cl`, the Potency was “inactive”. For `Cc1nc2ccccc2cc1OCc1ccc(F)cc1`, the Potency was “inactive”. `Cc1occc(=O)c1OCc1c(Cl)cccc1Cl` was tested, and the Potency was “inactive”. In the case of `Cc1cc(F)ccc1N1CCC(N2CCN(C)C(CCO)C2)CC1` (centres undefined), the Potency was “inactive”. With `O=C(CCCn1c(=O)[nH]c2cc(Cl)ccc2c1=O)NCCN1CCN(c2ccccc2)CC1` the Potency was “inactive”. `COc1ccc(CNC(=O)CSc2n[nH]c(N)n2)cc1OC` was tested, and the Potency was “inactive”. In the case of `CC(=O)Nc1ccc(N2C(=O)C3C4C=CC(CC4)C3C2=O)cc1` (centres undefined), the Potency was “inactive”. With `CCOC(=O)C1=C(C)Nc2nc3ccccc3n2C1c1cccs1` (centres undefined) the Potency was 5.62 µM (active).

Reference: PubChem BioAssay AID2551 (National Center for Advancing Translational Sciences (NCATS), 2010)
Also: nearly all actives have a fitted effect of over 60% in size.
Potency is read from the fitted curve at half-maximal effect.
